Among the data in ChEMBL document CHEMBL1961873, “Compounds: GSK PKIS; Assays: Nanosyn kinase panel” (2012) are inhibition values, retold here.

Broadly, the inhibition is the relative decrease from the control value, in per cent.

Experiment [1] has as its target Ribosomal protein S6 kinase alpha-6 (Homo sapiens) (UniProt Q9UK32). The settings on record: at 1 µM.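 Also: each value is a mean inhibition of RSK4 from a GSK PKIS panel screen.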
The target in experiment [2] is T1, Serine/threonine-protein kinase Sgk1 (Homo sapiens) (UniProt O00141).
T1 sequence (whole entry): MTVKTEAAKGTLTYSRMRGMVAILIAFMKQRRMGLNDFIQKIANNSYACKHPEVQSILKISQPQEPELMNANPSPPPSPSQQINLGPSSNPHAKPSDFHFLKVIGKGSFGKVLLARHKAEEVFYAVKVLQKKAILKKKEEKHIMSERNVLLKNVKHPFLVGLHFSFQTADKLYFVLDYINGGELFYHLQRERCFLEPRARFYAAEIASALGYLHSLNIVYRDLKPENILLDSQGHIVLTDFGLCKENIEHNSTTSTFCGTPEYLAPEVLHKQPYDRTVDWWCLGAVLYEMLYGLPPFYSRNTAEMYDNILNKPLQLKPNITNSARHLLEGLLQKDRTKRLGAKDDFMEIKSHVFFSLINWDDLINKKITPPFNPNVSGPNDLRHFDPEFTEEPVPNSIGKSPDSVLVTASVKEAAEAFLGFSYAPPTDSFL
The settings on record: at 0.1 µM.

In experiment [3] the target is T1, Serine/threonine-protein kinase Sgk1 (Homo sapiens). The settings on record: at 1 µM.
The target of experiment [4] is T2, Serine/threonine-protein kinase Sgk2 (Homo sapiens) (UniProt Q9HBY8).
T2 sequence (whole entry): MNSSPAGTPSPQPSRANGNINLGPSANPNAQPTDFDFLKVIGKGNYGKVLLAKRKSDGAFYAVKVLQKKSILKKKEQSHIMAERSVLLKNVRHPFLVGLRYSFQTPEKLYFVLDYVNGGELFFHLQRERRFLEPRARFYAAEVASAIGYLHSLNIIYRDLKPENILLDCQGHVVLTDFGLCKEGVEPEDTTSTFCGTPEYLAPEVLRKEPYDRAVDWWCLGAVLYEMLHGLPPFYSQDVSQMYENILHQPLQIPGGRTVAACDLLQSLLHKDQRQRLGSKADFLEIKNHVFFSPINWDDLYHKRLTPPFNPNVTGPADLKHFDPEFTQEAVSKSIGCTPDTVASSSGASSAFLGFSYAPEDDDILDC
The note with it: at 0.1 µM.

The target in experiment [5] is T2, Serine/threonine-protein kinase Sgk2 (Homo sapiens). The settings on record: at 1 µM.
Experiment [6] has as its target T3, Serine/threonine-protein kinase Sgk3 (Homo sapiens) (UniProt Q96BR1).
T3 sequence (whole entry): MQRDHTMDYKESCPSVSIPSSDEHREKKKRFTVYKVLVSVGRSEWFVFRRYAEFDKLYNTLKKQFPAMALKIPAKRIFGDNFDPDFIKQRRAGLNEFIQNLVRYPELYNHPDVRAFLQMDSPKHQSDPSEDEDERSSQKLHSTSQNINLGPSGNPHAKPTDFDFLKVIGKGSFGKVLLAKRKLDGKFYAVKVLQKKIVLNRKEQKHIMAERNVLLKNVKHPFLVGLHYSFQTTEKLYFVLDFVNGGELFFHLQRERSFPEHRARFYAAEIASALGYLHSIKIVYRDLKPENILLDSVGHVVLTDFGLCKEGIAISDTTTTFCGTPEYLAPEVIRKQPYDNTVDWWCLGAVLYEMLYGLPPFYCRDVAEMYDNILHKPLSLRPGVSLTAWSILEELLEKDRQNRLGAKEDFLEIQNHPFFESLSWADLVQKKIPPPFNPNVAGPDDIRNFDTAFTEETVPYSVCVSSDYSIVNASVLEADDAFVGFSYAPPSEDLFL
The settings on record: at 0.1 µM.

Experiment [7] addresses T3, Serine/threonine-protein kinase Sgk3 (Homo sapiens). The note with it: at 1 µM.
The target in experiment [8] is 5'-AMP-activated protein kinase catalytic subunit alpha-1 (Homo sapiens) (UniProt Q13131). The settings on record: at 0.1 µM.
Chain of 5'-AMP-activated protein kinase catalytic subunit alpha-1 (Homo sapiens) (Q13131 whole entry, looked up): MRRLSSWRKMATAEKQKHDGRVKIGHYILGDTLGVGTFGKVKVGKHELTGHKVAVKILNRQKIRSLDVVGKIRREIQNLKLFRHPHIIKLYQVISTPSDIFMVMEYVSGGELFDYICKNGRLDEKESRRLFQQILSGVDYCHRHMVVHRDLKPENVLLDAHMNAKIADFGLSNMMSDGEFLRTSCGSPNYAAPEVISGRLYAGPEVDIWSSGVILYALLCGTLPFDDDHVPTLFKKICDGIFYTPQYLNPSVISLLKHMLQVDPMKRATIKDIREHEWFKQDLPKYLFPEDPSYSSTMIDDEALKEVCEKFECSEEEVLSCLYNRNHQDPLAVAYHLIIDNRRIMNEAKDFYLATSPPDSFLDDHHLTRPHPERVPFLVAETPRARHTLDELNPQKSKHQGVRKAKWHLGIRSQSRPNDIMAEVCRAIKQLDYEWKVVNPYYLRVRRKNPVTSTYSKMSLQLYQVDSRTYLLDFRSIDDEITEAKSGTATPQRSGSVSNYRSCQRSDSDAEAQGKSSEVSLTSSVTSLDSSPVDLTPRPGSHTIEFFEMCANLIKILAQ
For experiment [9] the target is unchanged. The note with it: at 1 µM.
The target of experiment [10] is 5'-AMP-activated protein kinase catalytic subunit alpha-2 (Homo sapiens) (UniProt P54646). The settings on record: at 0.1 µM.
Chain of 5'-AMP-activated protein kinase catalytic subunit alpha-2 (Homo sapiens) (P54646 whole entry, looked up): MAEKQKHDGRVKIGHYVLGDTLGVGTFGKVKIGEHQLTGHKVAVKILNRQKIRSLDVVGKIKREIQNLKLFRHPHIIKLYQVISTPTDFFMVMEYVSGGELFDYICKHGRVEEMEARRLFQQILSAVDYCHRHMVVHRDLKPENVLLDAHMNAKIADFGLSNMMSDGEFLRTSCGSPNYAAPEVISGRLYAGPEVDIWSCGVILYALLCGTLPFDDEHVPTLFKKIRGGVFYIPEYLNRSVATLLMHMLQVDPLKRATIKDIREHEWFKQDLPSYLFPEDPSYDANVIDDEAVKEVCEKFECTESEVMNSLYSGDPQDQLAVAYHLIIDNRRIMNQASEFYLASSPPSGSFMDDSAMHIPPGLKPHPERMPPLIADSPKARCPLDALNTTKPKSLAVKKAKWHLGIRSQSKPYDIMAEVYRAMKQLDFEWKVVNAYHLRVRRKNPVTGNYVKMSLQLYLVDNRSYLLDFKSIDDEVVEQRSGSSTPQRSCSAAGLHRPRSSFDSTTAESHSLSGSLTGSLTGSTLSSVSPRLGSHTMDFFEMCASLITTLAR
The target is the same in experiment [11]. The note with it: at 1 µM.
Experiment [12] deals with T4, NUAK family SNF1-like kinase 1 (Homo sapiens) (UniProt O60285).
T4 sequence (whole entry): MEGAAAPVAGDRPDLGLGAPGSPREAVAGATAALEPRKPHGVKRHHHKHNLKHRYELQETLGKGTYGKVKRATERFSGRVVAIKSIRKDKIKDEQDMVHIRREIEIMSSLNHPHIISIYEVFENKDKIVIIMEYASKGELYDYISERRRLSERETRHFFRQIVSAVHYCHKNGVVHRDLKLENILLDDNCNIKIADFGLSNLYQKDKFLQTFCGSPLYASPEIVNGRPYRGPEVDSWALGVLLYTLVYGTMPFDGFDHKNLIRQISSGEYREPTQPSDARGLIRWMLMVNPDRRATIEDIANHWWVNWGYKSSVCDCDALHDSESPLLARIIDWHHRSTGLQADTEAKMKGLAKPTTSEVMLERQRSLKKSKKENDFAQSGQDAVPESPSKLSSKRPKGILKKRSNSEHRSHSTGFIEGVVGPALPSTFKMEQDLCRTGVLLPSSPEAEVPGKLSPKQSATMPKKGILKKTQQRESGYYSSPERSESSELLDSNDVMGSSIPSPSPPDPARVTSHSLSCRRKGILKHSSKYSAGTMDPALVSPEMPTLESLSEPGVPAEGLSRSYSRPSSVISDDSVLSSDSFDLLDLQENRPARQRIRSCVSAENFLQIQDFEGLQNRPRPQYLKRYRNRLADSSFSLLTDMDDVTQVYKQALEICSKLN
The settings on record: at 0.1 µM.

For experiment [13], the target named is T4, NUAK family SNF1-like kinase 1 (Homo sapiens). The settings on record: at 1 µM.
Experiment [14] addresses T5, Serine/threonine-protein kinase BRSK1 (Homo sapiens) (UniProt Q8TDC3).
T5 sequence (whole entry): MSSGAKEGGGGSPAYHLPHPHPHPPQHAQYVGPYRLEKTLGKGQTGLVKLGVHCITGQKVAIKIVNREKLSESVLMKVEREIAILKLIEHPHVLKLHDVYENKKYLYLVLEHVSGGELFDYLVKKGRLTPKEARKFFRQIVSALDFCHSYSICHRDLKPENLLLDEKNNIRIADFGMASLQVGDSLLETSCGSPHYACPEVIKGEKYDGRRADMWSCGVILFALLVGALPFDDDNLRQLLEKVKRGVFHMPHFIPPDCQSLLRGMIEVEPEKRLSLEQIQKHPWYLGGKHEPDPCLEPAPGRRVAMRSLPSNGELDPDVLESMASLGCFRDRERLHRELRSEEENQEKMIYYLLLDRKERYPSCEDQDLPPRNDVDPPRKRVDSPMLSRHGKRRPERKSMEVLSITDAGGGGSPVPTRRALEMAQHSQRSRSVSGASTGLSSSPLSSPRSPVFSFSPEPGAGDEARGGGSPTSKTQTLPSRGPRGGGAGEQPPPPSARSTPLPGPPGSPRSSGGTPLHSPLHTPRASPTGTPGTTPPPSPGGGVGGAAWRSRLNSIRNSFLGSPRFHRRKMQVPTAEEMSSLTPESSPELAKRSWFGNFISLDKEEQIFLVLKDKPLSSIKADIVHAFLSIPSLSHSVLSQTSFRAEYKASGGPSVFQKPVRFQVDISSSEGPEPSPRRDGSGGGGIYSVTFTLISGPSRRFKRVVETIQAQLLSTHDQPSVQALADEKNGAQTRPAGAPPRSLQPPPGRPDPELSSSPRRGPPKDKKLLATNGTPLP
The note with it: at 0.1 µM.

Experiment [15] addresses T5, Serine/threonine-protein kinase BRSK1 (Homo sapiens). The note with it: at 1 µM.
In experiment [16] the target is T6, Serine/threonine-protein kinase BRSK2 (Homo sapiens) (UniProt Q8IWQ3).
T6 sequence (whole entry): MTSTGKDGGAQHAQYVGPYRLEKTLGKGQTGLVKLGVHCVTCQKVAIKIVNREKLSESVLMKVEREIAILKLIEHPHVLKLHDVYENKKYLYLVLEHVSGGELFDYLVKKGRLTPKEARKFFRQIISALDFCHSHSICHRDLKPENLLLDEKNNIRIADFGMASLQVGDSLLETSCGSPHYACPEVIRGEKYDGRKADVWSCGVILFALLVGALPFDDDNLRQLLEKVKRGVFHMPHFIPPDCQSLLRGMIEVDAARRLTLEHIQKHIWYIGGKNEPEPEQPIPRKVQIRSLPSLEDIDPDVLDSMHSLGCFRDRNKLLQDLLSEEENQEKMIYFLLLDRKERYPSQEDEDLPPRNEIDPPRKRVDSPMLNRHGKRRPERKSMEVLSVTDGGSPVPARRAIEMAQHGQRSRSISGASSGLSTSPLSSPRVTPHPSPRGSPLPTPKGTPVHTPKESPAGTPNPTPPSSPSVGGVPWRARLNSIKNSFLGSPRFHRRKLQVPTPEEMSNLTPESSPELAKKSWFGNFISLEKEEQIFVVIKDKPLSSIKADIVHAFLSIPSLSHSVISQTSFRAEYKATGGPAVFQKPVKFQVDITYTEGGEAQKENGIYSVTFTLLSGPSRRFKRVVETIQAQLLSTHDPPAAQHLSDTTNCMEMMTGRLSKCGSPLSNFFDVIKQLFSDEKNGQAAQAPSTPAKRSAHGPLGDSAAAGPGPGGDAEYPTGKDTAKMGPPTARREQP
The settings on record: at 0.1 µM.

Experiment [17] concerns the target T6, Serine/threonine-protein kinase BRSK2 (Homo sapiens). The settings on record: at 1 µM.
Experiment [18] has as its target Calcium/calmodulin-dependent protein kinase type 1D (Homo sapiens) (UniProt Q8IU85). The settings on record: at 0.1 µM.
Experiment [19] has the same target. The note with it: at 1 µM.
Experiment [20] addresses Calcium/calmodulin-dependent protein kinase type II subunit alpha (Homo sapiens) (UniProt Q9UQM7). The settings on record: at 0.1 µM.

Chain of Calcium/calmodulin-dependent protein kinase type II subunit alpha (Homo sapiens) (Q9UQM7 whole entry): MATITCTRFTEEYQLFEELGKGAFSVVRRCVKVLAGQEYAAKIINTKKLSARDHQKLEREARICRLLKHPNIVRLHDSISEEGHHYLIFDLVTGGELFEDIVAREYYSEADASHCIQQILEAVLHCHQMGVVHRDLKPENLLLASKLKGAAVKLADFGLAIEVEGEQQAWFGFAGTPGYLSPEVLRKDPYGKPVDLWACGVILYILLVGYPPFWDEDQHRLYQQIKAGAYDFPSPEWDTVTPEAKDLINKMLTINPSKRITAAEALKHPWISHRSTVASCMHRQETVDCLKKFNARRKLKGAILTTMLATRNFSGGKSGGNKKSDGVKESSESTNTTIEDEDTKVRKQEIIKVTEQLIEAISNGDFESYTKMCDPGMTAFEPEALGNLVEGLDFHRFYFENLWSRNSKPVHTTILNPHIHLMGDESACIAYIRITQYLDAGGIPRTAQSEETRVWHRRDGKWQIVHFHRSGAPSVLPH
Chain of Calcium/calmodulin-dependent protein kinase type 1D (Homo sapiens) (Q8IU85 whole entry, looked up): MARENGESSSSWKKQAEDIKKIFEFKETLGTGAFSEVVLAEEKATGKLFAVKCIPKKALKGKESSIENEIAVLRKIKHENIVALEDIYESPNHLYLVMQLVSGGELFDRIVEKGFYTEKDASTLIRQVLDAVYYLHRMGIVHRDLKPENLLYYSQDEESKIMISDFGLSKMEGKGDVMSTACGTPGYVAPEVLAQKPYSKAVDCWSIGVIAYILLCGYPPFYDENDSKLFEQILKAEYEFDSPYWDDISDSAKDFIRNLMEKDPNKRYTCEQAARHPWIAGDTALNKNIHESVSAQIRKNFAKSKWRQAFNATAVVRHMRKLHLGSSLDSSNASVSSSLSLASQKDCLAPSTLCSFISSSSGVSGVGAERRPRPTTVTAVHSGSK
Chain of Ribosomal protein S6 kinase alpha-6 (Homo sapiens) (Q9UK32 whole entry): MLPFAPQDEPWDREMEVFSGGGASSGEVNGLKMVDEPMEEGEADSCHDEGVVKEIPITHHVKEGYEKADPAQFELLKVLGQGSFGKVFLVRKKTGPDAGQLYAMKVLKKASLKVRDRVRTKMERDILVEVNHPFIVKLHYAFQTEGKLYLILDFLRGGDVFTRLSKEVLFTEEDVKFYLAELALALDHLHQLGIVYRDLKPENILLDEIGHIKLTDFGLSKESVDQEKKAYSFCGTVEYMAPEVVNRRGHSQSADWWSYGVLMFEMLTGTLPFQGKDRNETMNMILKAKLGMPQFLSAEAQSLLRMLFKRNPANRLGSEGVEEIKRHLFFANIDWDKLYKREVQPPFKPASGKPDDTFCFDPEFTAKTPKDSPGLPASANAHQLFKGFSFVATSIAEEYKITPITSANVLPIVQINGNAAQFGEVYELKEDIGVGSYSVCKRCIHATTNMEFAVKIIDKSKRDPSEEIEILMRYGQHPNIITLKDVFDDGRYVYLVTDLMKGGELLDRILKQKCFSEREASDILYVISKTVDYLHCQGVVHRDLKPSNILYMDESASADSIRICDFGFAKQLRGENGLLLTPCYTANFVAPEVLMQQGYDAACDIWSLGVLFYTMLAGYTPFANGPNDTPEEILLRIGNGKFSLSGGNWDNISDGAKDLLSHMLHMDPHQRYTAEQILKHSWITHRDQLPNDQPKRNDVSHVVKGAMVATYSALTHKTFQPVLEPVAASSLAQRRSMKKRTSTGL

Turning to `CCNC(=O)O[C@H]1CN[C@H](C#Cc2cc3ncnc(Nc4ccc(OCc5cccc(F)c5)c(Cl)c4)c3s2)C1`, the inhibition in experiment [1] was 2.88%; in experiment [2], 2.25%; in [3] it was -0.58%; in experiment [4], 8.05%; in experiment [5] it was 5.53%; in [6], 4.38%. In addition, the inhibition was -0.29% in experiment [7]; 2.46% in experiment [8]; 2.35% in experiment [9]; 0.44% in [10]; 4.45% in experiment [11]; 1.68% in experiment [12]. In addition, the inhibition was found to be 6.34% in experiment [13]; 0.67% in experiment [14]; 2.32% in experiment [15]; 2.25% in experiment [16]; 1.26% in [17]; 1.21% in [18]. The inhibition worked out at 2.24% in experiment [19] and 3.45% in experiment [20].
As for `COc1ccc(CNC(=O)c2ccc(-c3cc(-c4nnc(C)o4)ccc3C)cc2)cc1`, the inhibition in experiment [1] came out at 0.1%; in experiment [2], 5.7%; in experiment [3], 6.79%; in [4], 4.8%; in [5] it was 8.78%; in [6], 7.73%. For the same compound, the inhibition in [7] was found to be 8.7%; in experiment [8], 0.41%; in experiment [9], 5.85%; in experiment [10], 2.84%; in experiment [11] it was 2.36%; in experiment [12] it was 2.93%. Besides, the inhibition in experiment [13] turned out to be 5.45%; in [14], 0.61%; in [15], 8.76%; in experiment [16], 3.42%; in experiment [17], 13%; in [18], 1.11%. The inhibition in [19] is -0.23%; in [20], 1.23%.
Turning to `COc1ccc2c(-c3ccnc(Nc4cccc(OC(F)(F)F)c4)n3)cnn2n1`, the inhibition was determined as 3.03% in experiment [1]; 3.35% in experiment [2]; 2.06% in [3]; 6.82% in [4]; 9.02% in [5]; 5.66% in experiment [6]. The inhibition in [7] is 4.44%; in [8], 4.09%; in [9], 7.03%; in [10] it was -7%; in [11] it was 5.72%; in experiment [12], 6.86%. Moreover, the inhibition in [13] is 30.7%; in [14] it was -1.42%; in experiment [15], 3.33%; in experiment [16] it was 2.27%; in [17] it was 3.88%; in experiment [18], 0.18%. Moreover, the values for the inhibition in [19] and in experiment [20] were 2.77% and 4.78%, respectively.
